# Assay results published in paper PMC7862700, “An all-to-all approach to the identification of sequence-specific readers for epigenetic DNA modifications on cytosine”.
# Assays:
# Test in all cases: DAPPL (digital affinity profiling via proximity ligation, sequencing); 10 mM Tris-HCl pH 7.5, 50 mM NaCl, 1 mM DTT, 4% glycerol, room temperature, 30 min; GST-TFs on glutathione beads, 16-mer random dsDNA library, 0.1% formaldehyde crosslink after washing; high values mean tight binding
# Settings in all cases: protein: recombinant; tags: N-terminal GST; dsDNA, one strand shown
# ELK4 = biological target: T1, ELK4 (Homo sapiens, UniProt P28324-2 1-405)
# T1 sequence: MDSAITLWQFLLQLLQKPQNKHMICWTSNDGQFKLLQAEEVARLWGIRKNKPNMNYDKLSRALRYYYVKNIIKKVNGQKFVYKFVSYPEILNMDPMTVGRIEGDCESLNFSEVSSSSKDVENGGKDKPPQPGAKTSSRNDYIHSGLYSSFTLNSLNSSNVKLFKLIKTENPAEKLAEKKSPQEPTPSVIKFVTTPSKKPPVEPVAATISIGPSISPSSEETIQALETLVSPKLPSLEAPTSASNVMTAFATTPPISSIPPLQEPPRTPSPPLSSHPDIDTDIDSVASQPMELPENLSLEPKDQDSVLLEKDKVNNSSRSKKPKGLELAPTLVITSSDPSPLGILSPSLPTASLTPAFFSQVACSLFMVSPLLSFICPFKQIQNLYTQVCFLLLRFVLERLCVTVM
# In short: (§1)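 GST fusions of human transcription factors were expressed in yeast and captured with glutathione beads. Once given DNA barcodes and pooled alongside a tag-only sample, they were incubated for 30 min at room temperature with 200 nmole of a random double-stranded 16-mer DNA library in Tris/NaCl/DTT/glycerol buffer, then washed, crosslinked (0.1% formaldehyde), proximity-ligated, PCR-amplified and sequenced on an Illumina NextSeq500. The binding signal of each hexamer is its read frequency for a factor divided by its frequency for the tag-only sample.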
# ETV2 = biological target: T2, ETV2 (Homo sapiens, UniProt O00321 1-342)
# T2 sequence: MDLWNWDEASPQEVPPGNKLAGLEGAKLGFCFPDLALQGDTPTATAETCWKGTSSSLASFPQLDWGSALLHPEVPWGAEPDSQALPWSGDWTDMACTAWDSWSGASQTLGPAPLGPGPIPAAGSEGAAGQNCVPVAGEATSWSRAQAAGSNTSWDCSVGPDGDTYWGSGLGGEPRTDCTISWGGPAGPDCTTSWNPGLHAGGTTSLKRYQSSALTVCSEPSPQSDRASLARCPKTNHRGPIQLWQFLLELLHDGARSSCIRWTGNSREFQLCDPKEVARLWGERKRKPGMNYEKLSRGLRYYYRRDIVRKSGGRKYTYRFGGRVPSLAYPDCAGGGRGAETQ
# In short: as §1
# ELF3 = biological target: T3, ELF3 (Homo sapiens, UniProt P78545 1-371)
# T3 sequence: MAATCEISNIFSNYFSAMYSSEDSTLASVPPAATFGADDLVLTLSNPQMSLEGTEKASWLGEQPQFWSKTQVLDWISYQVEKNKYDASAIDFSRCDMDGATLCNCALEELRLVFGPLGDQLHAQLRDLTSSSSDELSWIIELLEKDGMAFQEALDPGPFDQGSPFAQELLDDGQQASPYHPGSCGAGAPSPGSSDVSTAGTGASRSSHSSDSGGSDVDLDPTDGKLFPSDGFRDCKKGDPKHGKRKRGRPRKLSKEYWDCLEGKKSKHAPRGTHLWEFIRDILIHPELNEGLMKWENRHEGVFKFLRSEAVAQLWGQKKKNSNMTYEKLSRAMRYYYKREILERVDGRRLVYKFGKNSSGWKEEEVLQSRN
# In short: as §1
# CRX = CRX (Homo sapiens, UniProt O43186 1-299)
# Sequence of CRX (O43186 whole entry): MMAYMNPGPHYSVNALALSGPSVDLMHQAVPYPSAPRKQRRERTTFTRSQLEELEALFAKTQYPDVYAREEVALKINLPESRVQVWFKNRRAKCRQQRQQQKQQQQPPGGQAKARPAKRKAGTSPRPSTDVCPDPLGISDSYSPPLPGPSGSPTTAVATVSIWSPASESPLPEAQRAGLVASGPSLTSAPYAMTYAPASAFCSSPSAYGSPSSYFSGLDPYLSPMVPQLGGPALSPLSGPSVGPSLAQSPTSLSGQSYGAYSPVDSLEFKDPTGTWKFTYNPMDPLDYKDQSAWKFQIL
# In short: as §1
# ETV7 = biological target: T4, ETV7 (Homo sapiens, UniProt Q9Y603 1-341)
# T4 sequence: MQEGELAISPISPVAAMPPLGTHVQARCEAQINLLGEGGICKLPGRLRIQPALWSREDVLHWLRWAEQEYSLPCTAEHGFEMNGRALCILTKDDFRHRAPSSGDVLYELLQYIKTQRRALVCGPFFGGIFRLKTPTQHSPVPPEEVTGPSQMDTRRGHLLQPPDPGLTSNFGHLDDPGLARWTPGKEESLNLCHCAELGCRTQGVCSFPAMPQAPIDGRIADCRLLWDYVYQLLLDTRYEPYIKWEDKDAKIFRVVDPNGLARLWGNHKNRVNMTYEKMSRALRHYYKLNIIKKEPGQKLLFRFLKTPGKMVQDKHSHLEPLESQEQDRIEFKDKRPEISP
# In short: as §1
# ELF5 = biological target: T5, ELF5 (Homo sapiens, UniProt Q9UKW6-2 1-255)
# T5 sequence: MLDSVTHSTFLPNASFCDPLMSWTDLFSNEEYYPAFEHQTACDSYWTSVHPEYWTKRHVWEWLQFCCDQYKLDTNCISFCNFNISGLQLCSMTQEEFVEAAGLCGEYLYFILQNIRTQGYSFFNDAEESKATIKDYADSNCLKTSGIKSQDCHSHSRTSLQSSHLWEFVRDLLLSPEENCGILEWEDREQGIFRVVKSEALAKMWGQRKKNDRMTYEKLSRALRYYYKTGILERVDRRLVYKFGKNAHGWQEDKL
# In short: as §1
Sequence,binding signal (ELK4),binding signal (ETV2),binding signal (ELF3),binding signal (CRX),binding signal (ETV7),binding signal (ELF5)
TACCCC,"1.19 fold enrichment (6-mer frequency, TF over GST control)","1.19 fold enrichment (6-mer frequency, TF over GST control)","1.04 fold enrichment (6-mer frequency, TF over GST control)","1.03 fold enrichment (6-mer frequency, TF over GST control)","1.1 fold enrichment (6-mer frequency, TF over GST control)","1.12 fold enrichment (6-mer frequency, TF over GST control)"
GTTATA,–,–,"1.13 fold enrichment (6-mer frequency, TF over GST control)","1.08 fold enrichment (6-mer frequency, TF over GST control)","1.05 fold enrichment (6-mer frequency, TF over GST control)",–
ACCGCA,"1.05 fold enrichment (6-mer frequency, TF over GST control)","1.3 fold enrichment (6-mer frequency, TF over GST control)","1.29 fold enrichment (6-mer frequency, TF over GST control)","1.01 fold enrichment (6-mer frequency, TF over GST control)","1.12 fold enrichment (6-mer frequency, TF over GST control)","1.1 fold enrichment (6-mer frequency, TF over GST control)"
CGGATC,–,"1.03 fold enrichment (6-mer frequency, TF over GST control)",–,"1.21 fold enrichment (6-mer frequency, TF over GST control)",–,"1.05 fold enrichment (6-mer frequency, TF over GST control)"
AGTGTA,–,–,–,–,"1.1 fold enrichment (6-mer frequency, TF over GST control)",–
ACTGTA,"1.08 fold enrichment (6-mer frequency, TF over GST control)","1.17 fold enrichment (6-mer frequency, TF over GST control)",–,–,–,"1.07 fold enrichment (6-mer frequency, TF over GST control)"
ACTAGG,"1.03 fold enrichment (6-mer frequency, TF over GST control)","1.28 fold enrichment (6-mer frequency, TF over GST control)",–,–,–,"1 fold enrichment (6-mer frequency, TF over GST control)"
GCTTGT,–,"1.03 fold enrichment (6-mer frequency, TF over GST control)","1.09 fold enrichment (6-mer frequency, TF over GST control)",–,"1.09 fold enrichment (6-mer frequency, TF over GST control)","1.05 fold enrichment (6-mer frequency, TF over GST control)"
GGTATG,"1.09 fold enrichment (6-mer frequency, TF over GST control)","1.05 fold enrichment (6-mer frequency, TF over GST control)",–,–,"1.01 fold enrichment (6-mer frequency, TF over GST control)",–
ACGACC,"1.14 fold enrichment (6-mer frequency, TF over GST control)","1.34 fold enrichment (6-mer frequency, TF over GST control)","1.25 fold enrichment (6-mer frequency, TF over GST control)",–,"1.18 fold enrichment (6-mer frequency, TF over GST control)","1.17 fold enrichment (6-mer frequency, TF over GST control)"
TGGGTA,"1.02 fold enrichment (6-mer frequency, TF over GST control)","1.14 fold enrichment (6-mer frequency, TF over GST control)","1.1 fold enrichment (6-mer frequency, TF over GST control)",–,"1.01 fold enrichment (6-mer frequency, TF over GST control)",–
ACCATT,"1.15 fold enrichment (6-mer frequency, TF over GST control)","1.26 fold enrichment (6-mer frequency, TF over GST control)","1.17 fold enrichment (6-mer frequency, TF over GST control)",–,"1.11 fold enrichment (6-mer frequency, TF over GST control)","1.15 fold enrichment (6-mer frequency, TF over GST control)"
AGTAAC,–,"1.05 fold enrichment (6-mer frequency, TF over GST control)",–,–,–,"1.09 fold enrichment (6-mer frequency, TF over GST control)"
CTATCA,"1.06 fold enrichment (6-mer frequency, TF over GST control)","1.05 fold enrichment (6-mer frequency, TF over GST control)","1.02 fold enrichment (6-mer frequency, TF over GST control)","1.01 fold enrichment (6-mer frequency, TF over GST control)","1.06 fold enrichment (6-mer frequency, TF over GST control)","1.01 fold enrichment (6-mer frequency, TF over GST control)"
GTCCTG,–,"1.29 fold enrichment (6-mer frequency, TF over GST control)","1.07 fold enrichment (6-mer frequency, TF over GST control)",–,"1.26 fold enrichment (6-mer frequency, TF over GST control)","1.3 fold enrichment (6-mer frequency, TF over GST control)"
CATTGT,"1.17 fold enrichment (6-mer frequency, TF over GST control)","1.11 fold enrichment (6-mer frequency, TF over GST control)","1.02 fold enrichment (6-mer frequency, TF over GST control)",–,"1.11 fold enrichment (6-mer frequency, TF over GST control)","1.1 fold enrichment (6-mer frequency, TF over GST control)"
AGTGGT,"1.1 fold enrichment (6-mer frequency, TF over GST control)",–,"1.01 fold enrichment (6-mer frequency, TF over GST control)",–,"1.14 fold enrichment (6-mer frequency, TF over GST control)","1.14 fold enrichment (6-mer frequency, TF over GST control)"
GGTTAT,–,"1.09 fold enrichment (6-mer frequency, TF over GST control)",–,"1.04 fold enrichment (6-mer frequency, TF over GST control)","1.12 fold enrichment (6-mer frequency, TF over GST control)","1.1 fold enrichment (6-mer frequency, TF over GST control)"
TCATAC,"1.07 fold enrichment (6-mer frequency, TF over GST control)","1.15 fold enrichment (6-mer frequency, TF over GST control)","1.08 fold enrichment (6-mer frequency, TF over GST control)","1.02 fold enrichment (6-mer frequency, TF over GST control)","1.09 fold enrichment (6-mer frequency, TF over GST control)","1.09 fold enrichment (6-mer frequency, TF over GST control)"
GTTGTA,–,–,"1.04 fold enrichment (6-mer frequency, TF over GST control)",–,"1.06 fold enrichment (6-mer frequency, TF over GST control)",–
AGTGCC,–,"1.08 fold enrichment (6-mer frequency, TF over GST control)",–,–,"1.05 fold enrichment (6-mer frequency, TF over GST control)",–
ATAGCG,–,–,"1.11 fold enrichment (6-mer frequency, TF over GST control)",–,–,–
CAACCG,–,"1.08 fold enrichment (6-mer frequency, TF over GST control)","1.08 fold enrichment (6-mer frequency, TF over GST control)",–,–,–
ACATAG,–,"1.11 fold enrichment (6-mer frequency, TF over GST control)","1.14 fold enrichment (6-mer frequency, TF over GST control)",–,"1.13 fold enrichment (6-mer frequency, TF over GST control)","1.02 fold enrichment (6-mer frequency, TF over GST control)"
ATGCAG,"1.15 fold enrichment (6-mer frequency, TF over GST control)","1.1 fold enrichment (6-mer frequency, TF over GST control)","1.05 fold enrichment (6-mer frequency, TF over GST control)",–,–,"1.06 fold enrichment (6-mer frequency, TF over GST control)"
CATACA,"1.06 fold enrichment (6-mer frequency, TF over GST control)","1.1 fold enrichment (6-mer frequency, TF over GST control)",–,–,"1.1 fold enrichment (6-mer frequency, TF over GST control)",–
CCAACC,"1.13 fold enrichment (6-mer frequency, TF over GST control)","1.08 fold enrichment (6-mer frequency, TF over GST control)","1.08 fold enrichment (6-mer frequency, TF over GST control)",–,"1.07 fold enrichment (6-mer frequency, TF over GST control)","1.05 fold enrichment (6-mer frequency, TF over GST control)"
CACATG,"1.23 fold enrichment (6-mer frequency, TF over GST control)","1.12 fold enrichment (6-mer frequency, TF over GST control)","1.04 fold enrichment (6-mer frequency, TF over GST control)",–,"1.03 fold enrichment (6-mer frequency, TF over GST control)","1.02 fold enrichment (6-mer frequency, TF over GST control)"
